Drawing on PubChem BioAssay (EPA / NIEHS), this text covers outcome and AC50 for 16 compounds.

Test [1] addresses Mitogen-activated protein kinase 3 (Homo sapiens) (UniProt P27361). As to the kind of experiment: NVS_ENZ_hMAPK3: NovaScreen (NVS) Enzymatic Assay for human Mitogen-Activated Protein Kinase 3 (MAPK 3) (AID 2283177). A digest of the protocol: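 Cell-free enzymatic assay with recombinant protein and specific substrate; fluorescence and electrophoretic mobility shift read-out 1 h after dosing. Primary screen duplicate at 25 uM; actives then run in concentration-response up to 50 uM, loss of signal versus DMSO.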

The target in test [2] is human Fibroblast Growth Factor Receptor 1 (FGFR1), FGFR1 (gene 2260) (UniProt P11362). In words: NVS_ENZ_hFGFR1: NovaScreen (NVS) Enzymatic Assay for human Fibroblast Growth Factor Receptor 1 (FGFR1) (AID 2283159). A digest of the protocol:
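Cell-free recombinant kinase with fluorescent substrate, product separated by electrophoretic mobility shift; read 1 hour after dosing, loss of signal relative to DMSO. Initial screen in duplicate at 25 uM, actives followed in concentration series.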

In test [3] the target is human IkappaB Kinase alpha (IKKa), CHUK (gene 1147) (UniProt O15111). As to the kind of experiment: NVS_ENZ_hIKKa: NovaScreen (NVS) Enzymatic Assay for human IkappaB Kinase alpha (IKKa) (AID 2283167). The method, boiled down: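 Cell-free recombinant human IKKa with fluorescent substrate, product separated by electrophoretic mobility shift; read 1 hour after dosing. Primary screen duplicate at 25 uM, actives then concentration-response up to 50 uM; loss of signal relative to DMSO.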
Chain of human IkappaB Kinase alpha (IKKa), CHUK (gene 1147) (O15111 whole entry, looked up): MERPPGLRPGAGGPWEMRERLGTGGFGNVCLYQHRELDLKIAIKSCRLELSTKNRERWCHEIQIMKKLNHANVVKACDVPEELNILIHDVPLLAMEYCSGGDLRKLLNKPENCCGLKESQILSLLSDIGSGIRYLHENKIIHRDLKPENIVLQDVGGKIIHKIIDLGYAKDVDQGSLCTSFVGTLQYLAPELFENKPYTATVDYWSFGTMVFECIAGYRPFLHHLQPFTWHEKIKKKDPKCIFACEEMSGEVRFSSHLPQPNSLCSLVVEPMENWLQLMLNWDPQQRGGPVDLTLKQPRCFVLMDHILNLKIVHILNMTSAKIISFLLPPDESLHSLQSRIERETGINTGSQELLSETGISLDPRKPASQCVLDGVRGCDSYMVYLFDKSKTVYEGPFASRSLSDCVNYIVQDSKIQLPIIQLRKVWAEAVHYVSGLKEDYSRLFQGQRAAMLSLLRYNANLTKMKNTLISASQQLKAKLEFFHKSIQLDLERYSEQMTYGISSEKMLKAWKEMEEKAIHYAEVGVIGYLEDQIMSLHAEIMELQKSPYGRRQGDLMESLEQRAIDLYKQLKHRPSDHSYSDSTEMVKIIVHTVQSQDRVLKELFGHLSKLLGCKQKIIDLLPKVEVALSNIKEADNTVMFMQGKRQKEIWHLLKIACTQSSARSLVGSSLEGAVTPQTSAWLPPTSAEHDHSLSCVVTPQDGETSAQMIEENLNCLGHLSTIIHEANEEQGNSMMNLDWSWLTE

The target of test [4] is human LYN Proto-Oncogene, Src family Tyrosine Kinase (LynA), LYN (gene 4067) (UniProt P07948). In words: NVS_ENZ_hLynA: NovaScreen (NVS) Enzymatic Assay for human LYN Proto-Oncogene, Src family Tyrosine Kinase (LynA) (AID 2283173). On the procedure:
(§1) NVS_ENZ_hLynA is a biochemical, single-readout assay that uses extracted gene-proteins in a cell-free assay. Measurements were taken 1 hour after chemical dosing in a 384-well plate.NVS_ENZ_hLynA is one of one assay component(s) measured or calculated from the NVS_ENZ_hLynA assay. It is designed to make measurements of enzyme activity, a form of enzyme reporter, as detected with fluorescence intensity signals by Fluorescence and electrophoretic mobility shift technology.Data from the assay component NVS_ENZ_hLynA was analyzed into 1 assay endpoint. This assay endpoint, NVS_ENZ_hLynA, was analyzed in the positive analysis fitting direction relative to DMSO as the negative control and baseline of activity. Using a type of enzyme reporter, loss-of-signal activity can be used to understand changes in the enzymatic activity as they relate to the gene LYN. Furthermore, this assay endpoint can be referred to as a primary readout, because this assay has produced multiple assay endpoints where this one serves a enzymatic activity function. To generalize the intended target to other relatable targets, this assay endpoint is annotated to the kinase intended target family, where the subfamily is non-receptor tyrosine kinase. […]

The target in test [5] is Glycogen synthase kinase-3 beta (Homo sapiens) (UniProt P49841). As to the kind of experiment: NVS_ENZ_hGSK3b: NovaScreen (NVS) Enzymatic Assay for human Glycogen Synthase Kinase-3 beta (GSK3b) (AID 2283165). A digest of the protocol: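 Recombinant enzyme with specific fluorescent substrate, 1 h, product separated by electrophoretic mobility shift. Primary duplicate screen at 25 uM; actives (e.g. 30% inhibition) followed in singleton concentration-response to 50 uM. Signal loss fitted versus DMSO.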
Chain of Glycogen synthase kinase-3 beta (Homo sapiens) (P49841 whole entry, looked up): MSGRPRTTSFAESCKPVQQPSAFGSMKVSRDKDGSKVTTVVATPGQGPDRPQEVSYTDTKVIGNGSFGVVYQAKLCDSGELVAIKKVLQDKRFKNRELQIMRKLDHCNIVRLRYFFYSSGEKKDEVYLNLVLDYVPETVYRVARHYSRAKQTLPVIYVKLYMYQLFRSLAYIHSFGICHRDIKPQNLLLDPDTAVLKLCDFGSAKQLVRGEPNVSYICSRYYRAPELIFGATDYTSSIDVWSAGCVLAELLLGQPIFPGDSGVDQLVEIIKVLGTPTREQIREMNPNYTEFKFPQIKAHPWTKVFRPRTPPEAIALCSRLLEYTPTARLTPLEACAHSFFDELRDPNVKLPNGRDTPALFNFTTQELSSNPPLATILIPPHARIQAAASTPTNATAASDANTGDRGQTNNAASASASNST

In test [6] the target is human Mitogen-Activated Protein Kinase 1 (MAPK 1), MAPK1 (gene 5594) (UniProt P28482). In words: NVS_ENZ_hMAPK1: NovaScreen (NVS) Enzymatic Assay for human Mitogen-Activated Protein Kinase 1 (MAPK 1) (AID 2283175). The method, then: as §1, with “NVS_ENZ_hMAPK1” for “NVS_ENZ_hLynA”, “plate.NVS_ENZ_hMAPK1” for “plate.NVS_ENZ_hLynA”, “NVS_ENZ_hMAPK1,” for “NVS_ENZ_hLynA,”, “MAPK1.” for “LYN.”, “serine/threonine” for “non-receptor tyrosine”
Chain of human Mitogen-Activated Protein Kinase 1 (MAPK 1), MAPK1 (gene 5594) (P28482 whole entry, looked up): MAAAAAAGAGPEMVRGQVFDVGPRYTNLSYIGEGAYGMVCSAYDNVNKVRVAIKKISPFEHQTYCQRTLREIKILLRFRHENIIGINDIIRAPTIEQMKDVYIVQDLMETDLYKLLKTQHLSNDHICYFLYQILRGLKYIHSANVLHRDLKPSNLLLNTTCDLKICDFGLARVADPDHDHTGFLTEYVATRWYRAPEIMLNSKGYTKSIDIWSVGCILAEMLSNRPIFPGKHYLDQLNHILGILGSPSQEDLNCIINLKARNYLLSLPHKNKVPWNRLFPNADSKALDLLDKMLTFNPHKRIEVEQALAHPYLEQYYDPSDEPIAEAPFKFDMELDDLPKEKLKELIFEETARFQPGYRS

Test [7] addresses Protein deacetylase HDAC6 (Homo sapiens) (UniProt Q9UBN7). In words: NVS_ENZ_hHDAC6: NovaScreen (NVS) Enzymatic Assay for human Histone Deacetylase 6 (HDAC6) (AID 2283164). On the procedure: NVS_ENZ_hHDAC6 is a biochemical, single-readout assay that uses extracted gene-proteins in a cell-free assay. Measurements were taken 1 hour after chemical dosing in a 384-well plate.NVS_ENZ_hHDAC6 is one of one assay component(s) measured or calculated from the NVS_ENZ_hHDAC6 assay. It is designed to make measurements of enzyme activity, a form of enzyme reporter, as detected with fluorescence intensity signals by Fluorescence and electrophoretic mobility shift technology.Data from the assay component NVS_ENZ_hHDAC6 was analyzed into 1 assay endpoint. This assay endpoint, NVS_ENZ_hHDAC6, was analyzed in the positive analysis fitting direction relative to DMSO as the negative control and baseline of activity. Using a type of enzyme reporter, loss-of-signal activity can be used to understand changes in the enzymatic activity as they relate to the gene HDAC6. Furthermore, this assay endpoint can be referred to as a primary readout, because this assay has produced multiple assay endpoints where this one serves a enzymatic activity function. To generalize the intended target to other relatable targets, this assay endpoint is annotated to the hydrolase intended target family, where the subfamily is histone deacetylase.
Binding assays used specific radioligands (tritiated, iodinated) with non-radioactive competitive displacement ligands in agonist or antagonist protocols (as indicated) and various reference compounds and inhibitors to titrate specific binding to receptors and transporters. Most enzyme assays (CYPs, kinases, phosphatases, proteases, HDACs) used recombinant protein and specific substrates (fluorescence mostly, some colorimetric and radioactive) and inhibitors, followed by a biochemical separation of substrate and product. All assays for the biochemical HTS were initially run in duplicate at a single concentration (10 uM for CYP450 assays and 25 uM for all others). […]

In test [8] the target is Histone deacetylase 3 (Homo sapiens) (UniProt O15379). As to the kind of experiment: NVS_ENZ_hHDAC3: NovaScreen (NVS) Enzymatic Assay for human Histone Deacetylase 3 (HDAC3) (AID 2283163). A digest of the protocol: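 Recombinant human HDAC3 with fluorescent substrate, 1 h after dosing; product separated from substrate by electrophoretic mobility shift and read by fluorescence. Primary screen at 25 uM in duplicate; actives (e.g. ≥30% inhibition) retested in concentration-response up to 50 uM.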
Chain of Histone deacetylase 3 (Homo sapiens) (O15379 whole entry, looked up): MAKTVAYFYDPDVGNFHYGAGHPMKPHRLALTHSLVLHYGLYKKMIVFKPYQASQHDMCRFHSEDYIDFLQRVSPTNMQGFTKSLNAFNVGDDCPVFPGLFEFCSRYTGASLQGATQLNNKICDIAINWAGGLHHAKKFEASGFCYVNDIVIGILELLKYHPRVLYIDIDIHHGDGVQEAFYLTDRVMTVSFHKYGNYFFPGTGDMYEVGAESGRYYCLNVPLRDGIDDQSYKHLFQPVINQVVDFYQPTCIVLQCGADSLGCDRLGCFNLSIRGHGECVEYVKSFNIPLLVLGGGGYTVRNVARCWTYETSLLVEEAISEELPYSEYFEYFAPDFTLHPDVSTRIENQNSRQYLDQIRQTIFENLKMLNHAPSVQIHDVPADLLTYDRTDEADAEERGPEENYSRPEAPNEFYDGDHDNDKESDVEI

The target of test [9] is human Janus Kinase 2 (Jak2), JAK2 (gene 3717) (UniProt O60674). As to the kind of experiment: NVS_ENZ_hJak2: NovaScreen (NVS) Enzymatic Assay for human Janus Kinase 2 (Jak2) (AID 2283169). On the procedure: as §1, with “NVS_ENZ_hJak2” for “NVS_ENZ_hLynA”, “plate.NVS_ENZ_hJak2” for “plate.NVS_ENZ_hLynA”, “NVS_ENZ_hJak2,” for “NVS_ENZ_hLynA,”, “JAK2.” for “LYN.”
Test [10] addresses human FYN Proto-Oncogene, Src family Tyrosine Kinase (Fyn), FYN (gene 2534) (UniProt P06241). In words: NVS_ENZ_hFyn: NovaScreen (NVS) Enzymatic Assay for human FYN Proto-Oncogene, Src family Tyrosine Kinase (Fyn) (AID 2283161). A digest of the protocol: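 Recombinant enzyme with fluorescent substrate, product separated by electrophoretic mobility shift; read 1 h after dosing. Duplicate 25 uM single-point screen, actives retested in concentration series; loss of signal vs DMSO.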

For orientation: AC50 means the midpoint of the concentration-response curve, whichever way the signal moves.

Structures are written as SMILES. “And” between values parts separate entries of the source, which are not always exact repeats. Equal values may be shown once. Records with an inconclusive call do not appear. Where a structure was tested more than once in an assay, its records may differ in their call. The source made the active and inactive calls. The calls were made as follows: active = hit-call score of the fitted dose curve at least 0.9, where 1 is the maximum; inconclusive = response in the unintended direction; inactive = score below 0.9.

Chain of human Fibroblast Growth Factor Receptor 1 (FGFR1), FGFR1 (gene 2260) (P11362 whole entry, looked up): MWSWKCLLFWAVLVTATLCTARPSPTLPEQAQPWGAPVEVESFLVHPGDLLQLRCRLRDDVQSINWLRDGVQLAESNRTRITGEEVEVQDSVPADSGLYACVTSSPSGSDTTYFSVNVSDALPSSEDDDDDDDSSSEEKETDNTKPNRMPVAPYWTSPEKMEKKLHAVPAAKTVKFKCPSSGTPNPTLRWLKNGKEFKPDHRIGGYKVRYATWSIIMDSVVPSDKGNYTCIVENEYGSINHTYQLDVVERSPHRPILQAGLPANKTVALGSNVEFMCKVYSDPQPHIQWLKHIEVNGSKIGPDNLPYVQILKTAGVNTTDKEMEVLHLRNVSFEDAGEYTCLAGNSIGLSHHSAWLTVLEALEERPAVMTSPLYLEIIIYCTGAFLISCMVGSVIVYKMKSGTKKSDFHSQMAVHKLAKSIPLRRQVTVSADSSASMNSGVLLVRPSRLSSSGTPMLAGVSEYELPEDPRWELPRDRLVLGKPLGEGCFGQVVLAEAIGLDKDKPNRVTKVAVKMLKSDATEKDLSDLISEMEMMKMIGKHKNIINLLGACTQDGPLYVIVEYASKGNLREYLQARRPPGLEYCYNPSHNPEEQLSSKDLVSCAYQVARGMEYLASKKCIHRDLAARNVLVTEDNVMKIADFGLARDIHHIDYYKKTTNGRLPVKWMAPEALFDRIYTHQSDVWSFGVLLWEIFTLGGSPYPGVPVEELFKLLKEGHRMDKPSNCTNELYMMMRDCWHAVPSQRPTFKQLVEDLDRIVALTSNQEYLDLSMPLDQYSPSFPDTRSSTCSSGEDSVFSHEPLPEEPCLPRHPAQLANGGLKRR
Chain of Mitogen-activated protein kinase 3 (Homo sapiens) (P27361 whole entry, looked up): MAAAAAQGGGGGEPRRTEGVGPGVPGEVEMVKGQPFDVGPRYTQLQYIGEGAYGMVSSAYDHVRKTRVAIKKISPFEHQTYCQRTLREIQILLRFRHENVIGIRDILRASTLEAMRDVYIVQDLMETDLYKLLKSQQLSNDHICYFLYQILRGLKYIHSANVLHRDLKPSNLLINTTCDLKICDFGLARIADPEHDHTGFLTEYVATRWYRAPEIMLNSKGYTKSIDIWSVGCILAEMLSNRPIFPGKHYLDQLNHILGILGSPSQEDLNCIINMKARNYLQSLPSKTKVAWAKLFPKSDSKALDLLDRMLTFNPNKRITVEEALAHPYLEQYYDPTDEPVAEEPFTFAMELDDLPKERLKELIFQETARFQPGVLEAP
Chain of Protein deacetylase HDAC6 (Homo sapiens) (Q9UBN7 whole entry, looked up): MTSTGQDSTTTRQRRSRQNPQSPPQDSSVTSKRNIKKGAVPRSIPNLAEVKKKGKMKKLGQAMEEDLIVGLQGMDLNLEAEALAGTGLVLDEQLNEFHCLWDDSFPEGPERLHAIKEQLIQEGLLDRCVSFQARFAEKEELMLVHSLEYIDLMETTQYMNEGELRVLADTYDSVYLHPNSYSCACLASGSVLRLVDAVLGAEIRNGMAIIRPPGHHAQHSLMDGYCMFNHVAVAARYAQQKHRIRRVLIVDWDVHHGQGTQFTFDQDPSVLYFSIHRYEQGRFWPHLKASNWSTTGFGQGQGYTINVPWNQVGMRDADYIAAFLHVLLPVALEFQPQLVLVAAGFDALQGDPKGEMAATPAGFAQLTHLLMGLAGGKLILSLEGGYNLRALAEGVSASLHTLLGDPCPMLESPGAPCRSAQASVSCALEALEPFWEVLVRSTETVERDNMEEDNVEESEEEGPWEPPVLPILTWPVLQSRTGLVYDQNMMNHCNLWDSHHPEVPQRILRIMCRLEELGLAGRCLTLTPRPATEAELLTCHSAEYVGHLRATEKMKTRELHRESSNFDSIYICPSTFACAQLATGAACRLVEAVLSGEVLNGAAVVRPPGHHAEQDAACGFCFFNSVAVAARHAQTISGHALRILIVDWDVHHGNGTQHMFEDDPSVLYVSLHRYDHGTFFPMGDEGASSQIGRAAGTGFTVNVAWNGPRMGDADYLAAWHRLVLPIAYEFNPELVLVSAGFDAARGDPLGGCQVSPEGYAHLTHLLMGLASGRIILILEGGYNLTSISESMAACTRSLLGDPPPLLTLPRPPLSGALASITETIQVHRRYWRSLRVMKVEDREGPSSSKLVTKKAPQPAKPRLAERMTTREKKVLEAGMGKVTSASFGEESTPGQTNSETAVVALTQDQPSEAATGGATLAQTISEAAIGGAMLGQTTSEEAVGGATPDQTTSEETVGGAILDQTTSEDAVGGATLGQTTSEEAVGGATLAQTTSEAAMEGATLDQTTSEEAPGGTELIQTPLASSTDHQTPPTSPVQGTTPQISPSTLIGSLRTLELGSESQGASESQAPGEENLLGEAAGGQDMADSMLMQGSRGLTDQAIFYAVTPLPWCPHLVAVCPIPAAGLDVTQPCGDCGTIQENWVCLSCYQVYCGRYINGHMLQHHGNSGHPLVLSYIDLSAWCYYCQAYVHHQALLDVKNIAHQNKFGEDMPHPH
Chain of human LYN Proto-Oncogene, Src family Tyrosine Kinase (LynA), LYN (gene 4067) (P07948 whole entry, looked up): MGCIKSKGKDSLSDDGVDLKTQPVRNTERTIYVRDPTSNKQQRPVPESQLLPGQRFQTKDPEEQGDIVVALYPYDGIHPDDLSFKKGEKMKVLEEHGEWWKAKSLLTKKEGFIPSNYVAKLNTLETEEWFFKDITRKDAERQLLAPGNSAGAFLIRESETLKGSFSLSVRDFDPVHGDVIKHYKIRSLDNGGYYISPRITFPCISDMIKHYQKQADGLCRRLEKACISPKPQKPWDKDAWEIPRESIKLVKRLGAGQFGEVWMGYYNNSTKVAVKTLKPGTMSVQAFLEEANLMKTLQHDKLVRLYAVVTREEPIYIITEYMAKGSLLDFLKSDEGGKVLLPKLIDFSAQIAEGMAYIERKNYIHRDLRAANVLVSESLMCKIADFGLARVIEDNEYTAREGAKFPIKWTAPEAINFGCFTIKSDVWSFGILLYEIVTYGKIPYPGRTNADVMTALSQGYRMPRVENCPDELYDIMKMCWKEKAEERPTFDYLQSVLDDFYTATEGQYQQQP

For `COc1cnc(OC)n2nc(NS(=O)(=O)c3c(OCC(F)F)cccc3C(F)(F)F)nc12`, the call in test [1] was inactive.
For `CO/C=C(/C(=O)OC)c1ccccc1Oc1cc(Oc2ccccc2C#N)ncn1`, the compound was classed as inactive in [2] and in test [3].
For the compound `COC(=O)c1ccccc1C(=O)OC`, the compound was called inactive in test [4].
As to `N#Cc1nn(-c2c(Cl)cc(C(F)(F)F)cc2Cl)c(N)c1S(=O)C(F)(F)F` (stereo unspecified), the compound was classed as inactive in test [2].
With `CCOC(=O)C(Cl)Cc1cc(-n2nc(C)n(C(F)F)c2=O)c(F)cc1Cl` (stereo unspecified), the outcome in [2] was inactive.
For the compound `COc1ccc(C(c2ccc(OC)cc2)C(Cl)(Cl)Cl)cc1`, the compound was called inactive in test [1].
On to `CNC(=S)S`, for which the compound was classed as inactive in test [5], in test [3] and in [1].
With `Cc1ccc(-c2c(Cl)nc(C#N)n2S(=O)(=O)N(C)C)cc1`, in test [5], the AC50 is 18.2 µM (active).
With `CC(C)(C)c1ccc(CSc2cnn(C(C)(C)C)c(=O)c2Cl)cc1`, the compound was classed as inactive in test [3].
`C=CCC1=C(C)[C@@H](OC(=O)[C@@H]2[C@@H](C=C(C)C)C2(C)C)CC1=O`: the outcome in [6] and in test [1] was inactive.
Take `CS/C(C)=N/OC(=O)N(C)SN(C)C(=O)O/N=C(\C)SC`: the outcome in [7] was inactive.
For `CCCCNC(=O)OCC#CI`, the outcome in test [2], in test [7] and in test [4] was inactive. Moreover, the AC50 was 17.5 µM (active) and 14.6 µM (active) in [8]; 25 µM (active) in test [7].
As for `CCCN(CCC)c1c([N+](=O)[O-])cc(S(N)(=O)=O)cc1[N+](=O)[O-]`, the call in test [2], in [5] and in [9] was inactive.
For `CCNc1nc(Cl)nc(NCC)n1`, the compound was classed as inactive in test [1].
With `O=C(Nc1ccccc1)Nc1ccnc(Cl)c1`, the compound was classed as inactive in [10].
For `COc1nc(C)nc(NC(=O)NS(=O)(=O)c2ccccc2Cl)n1`, the outcome in test [5] was inactive.
